Assay [1] concerns the target Glycogen synthase kinase-3 beta (Homo sapiens) (UniProt P49841). The settings on record: at 1 µM.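 Also: reported values are mean percent inhibition of GSK3B.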
Assay [2] concerns the target Homeodomain-interacting protein kinase 1 (Homo sapiens) (UniProt Q86Z02). To be noted: at 0.1 µM.
Assay [3] has the same target. To be noted: at 1 µM.
In assay [4] the target is T1, Homeodomain-interacting protein kinase 4 (Homo sapiens) (UniProt Q8NE63).
T1 sequence (whole entry): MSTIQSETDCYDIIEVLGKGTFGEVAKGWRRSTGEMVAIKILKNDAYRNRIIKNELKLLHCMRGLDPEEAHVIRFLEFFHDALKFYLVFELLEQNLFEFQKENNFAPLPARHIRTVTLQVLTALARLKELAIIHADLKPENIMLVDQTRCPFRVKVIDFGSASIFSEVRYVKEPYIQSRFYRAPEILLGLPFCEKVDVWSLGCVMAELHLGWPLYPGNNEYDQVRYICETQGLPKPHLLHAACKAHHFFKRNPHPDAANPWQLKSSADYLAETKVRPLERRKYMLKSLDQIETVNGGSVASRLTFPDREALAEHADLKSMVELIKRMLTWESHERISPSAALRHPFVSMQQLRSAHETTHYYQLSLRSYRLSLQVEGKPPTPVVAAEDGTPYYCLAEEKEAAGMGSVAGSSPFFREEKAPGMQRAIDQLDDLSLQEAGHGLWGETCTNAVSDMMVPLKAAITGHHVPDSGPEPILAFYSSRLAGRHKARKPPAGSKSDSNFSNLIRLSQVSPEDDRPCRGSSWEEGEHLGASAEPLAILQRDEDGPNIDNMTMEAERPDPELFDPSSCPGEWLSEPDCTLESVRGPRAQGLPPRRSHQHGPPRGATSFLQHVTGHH
To be noted: at 0.1 µM.

Assay [5] addresses T1, Homeodomain-interacting protein kinase 4 (Homo sapiens). The settings on record: at 1 µM.
For assay [6], the target named is Mitogen-activated protein kinase 9 (Homo sapiens) (UniProt P45984). To be noted: at 0.1 µM.
Chain of Mitogen-activated protein kinase 9 (Homo sapiens) (P45984 whole entry, looked up): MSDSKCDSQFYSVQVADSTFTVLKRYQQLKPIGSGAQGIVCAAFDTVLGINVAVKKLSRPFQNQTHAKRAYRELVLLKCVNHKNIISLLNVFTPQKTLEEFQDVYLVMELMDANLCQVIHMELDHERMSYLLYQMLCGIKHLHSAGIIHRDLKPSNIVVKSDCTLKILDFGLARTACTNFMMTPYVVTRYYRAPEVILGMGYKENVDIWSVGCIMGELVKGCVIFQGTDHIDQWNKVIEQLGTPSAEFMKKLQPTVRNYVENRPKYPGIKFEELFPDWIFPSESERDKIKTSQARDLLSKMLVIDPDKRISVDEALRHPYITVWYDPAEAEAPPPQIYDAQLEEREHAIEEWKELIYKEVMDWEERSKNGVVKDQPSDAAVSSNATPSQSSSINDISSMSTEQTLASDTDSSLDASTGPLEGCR
Assay [7] shares this target. The settings on record: at 1 µM.
The target in assay [8] is Mitogen-activated protein kinase 1 (Homo sapiens) (UniProt P28482). The settings on record: at 0.1 µM.
Chain of Mitogen-activated protein kinase 1 (Homo sapiens) (P28482 whole entry): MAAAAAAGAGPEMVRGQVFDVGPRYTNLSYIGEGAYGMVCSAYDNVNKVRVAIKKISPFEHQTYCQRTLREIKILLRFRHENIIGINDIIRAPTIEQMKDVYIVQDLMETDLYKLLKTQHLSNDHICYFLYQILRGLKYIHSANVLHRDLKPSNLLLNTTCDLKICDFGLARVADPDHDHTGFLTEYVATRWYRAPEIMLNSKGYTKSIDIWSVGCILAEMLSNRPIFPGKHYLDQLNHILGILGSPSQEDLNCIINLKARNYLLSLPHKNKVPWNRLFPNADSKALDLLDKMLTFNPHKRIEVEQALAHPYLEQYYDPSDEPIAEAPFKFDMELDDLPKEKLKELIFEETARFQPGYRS
Assay [9] has the same target. To be noted: at 1 µM.
In assay [10] the target is Mitogen-activated protein kinase 3 (Homo sapiens) (UniProt P27361). To be noted: at 0.1 µM.
Chain of Mitogen-activated protein kinase 3 (Homo sapiens) (P27361 whole entry): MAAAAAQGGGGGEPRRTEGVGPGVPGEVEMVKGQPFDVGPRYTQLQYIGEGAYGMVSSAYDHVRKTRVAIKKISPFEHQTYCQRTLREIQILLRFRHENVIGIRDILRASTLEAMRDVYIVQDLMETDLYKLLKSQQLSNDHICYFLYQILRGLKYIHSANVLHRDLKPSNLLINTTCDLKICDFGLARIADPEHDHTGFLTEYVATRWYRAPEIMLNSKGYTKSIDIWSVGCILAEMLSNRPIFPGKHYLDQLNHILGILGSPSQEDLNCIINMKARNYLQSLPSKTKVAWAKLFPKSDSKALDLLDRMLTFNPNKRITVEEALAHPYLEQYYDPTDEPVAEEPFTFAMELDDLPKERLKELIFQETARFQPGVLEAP
The target is the same in assay [11]. To be noted: at 1 µM.
Assay [12] deals with SRSF protein kinase 3 (Homo sapiens) (UniProt Q9UPE1). The settings on record: at 0.1 µM.
Chain of SRSF protein kinase 3 (Homo sapiens) (Q9UPE1 whole entry): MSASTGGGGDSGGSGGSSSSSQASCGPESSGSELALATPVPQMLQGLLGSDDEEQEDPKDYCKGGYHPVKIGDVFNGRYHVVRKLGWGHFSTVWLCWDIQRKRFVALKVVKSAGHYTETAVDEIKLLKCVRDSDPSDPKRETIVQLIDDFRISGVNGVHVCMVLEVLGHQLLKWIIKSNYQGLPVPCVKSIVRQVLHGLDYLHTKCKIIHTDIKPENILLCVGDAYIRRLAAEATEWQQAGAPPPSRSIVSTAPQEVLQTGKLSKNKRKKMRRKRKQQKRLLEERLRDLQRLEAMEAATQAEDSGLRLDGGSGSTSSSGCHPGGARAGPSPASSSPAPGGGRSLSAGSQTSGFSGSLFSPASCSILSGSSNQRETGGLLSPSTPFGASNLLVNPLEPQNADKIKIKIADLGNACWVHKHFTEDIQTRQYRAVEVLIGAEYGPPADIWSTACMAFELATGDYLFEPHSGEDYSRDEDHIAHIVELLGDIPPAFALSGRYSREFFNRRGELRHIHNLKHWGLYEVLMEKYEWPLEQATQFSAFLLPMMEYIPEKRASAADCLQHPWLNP
For assay [13] the target is unchanged. To be noted: at 1 µM.
Assay [14] deals with Mitogen-activated protein kinase 14 (Homo sapiens) (UniProt Q16539). The settings on record: at 0.1 µM.
Chain of Mitogen-activated protein kinase 14 (Homo sapiens) (Q16539 whole entry): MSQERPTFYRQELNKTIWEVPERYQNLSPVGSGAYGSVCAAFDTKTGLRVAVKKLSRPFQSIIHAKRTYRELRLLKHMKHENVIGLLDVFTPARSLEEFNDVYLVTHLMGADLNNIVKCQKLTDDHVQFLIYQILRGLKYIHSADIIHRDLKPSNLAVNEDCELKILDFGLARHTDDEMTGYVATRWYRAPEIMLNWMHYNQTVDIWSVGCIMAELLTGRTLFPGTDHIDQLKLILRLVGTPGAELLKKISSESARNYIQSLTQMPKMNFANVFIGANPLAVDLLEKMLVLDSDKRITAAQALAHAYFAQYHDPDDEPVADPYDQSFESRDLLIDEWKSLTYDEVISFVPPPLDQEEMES
The target is the same in assay [15]. The settings on record: at 1 µM.
Assay [16] addresses Mitogen-activated protein kinase 11 (Homo sapiens) (UniProt Q15759). The settings on record: at 0.1 µM.
The target is the same in assay [17]. To be noted: at 1 µM.
The target in assay [18] is T2, Mitogen-activated protein kinase 13 (Homo sapiens) (UniProt O15264).
T2 sequence (whole entry): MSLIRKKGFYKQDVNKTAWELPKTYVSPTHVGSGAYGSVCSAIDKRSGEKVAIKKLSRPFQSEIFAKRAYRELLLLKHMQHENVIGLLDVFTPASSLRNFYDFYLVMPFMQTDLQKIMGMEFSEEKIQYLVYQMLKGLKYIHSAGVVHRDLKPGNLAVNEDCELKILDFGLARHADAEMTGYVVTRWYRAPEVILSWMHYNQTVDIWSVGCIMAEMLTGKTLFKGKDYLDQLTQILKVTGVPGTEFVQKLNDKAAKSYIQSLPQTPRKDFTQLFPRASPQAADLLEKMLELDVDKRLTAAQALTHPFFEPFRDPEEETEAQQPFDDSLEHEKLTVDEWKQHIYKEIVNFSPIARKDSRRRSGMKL
The settings on record: at 0.1 µM.

The target in assay [19] is T2, Mitogen-activated protein kinase 13 (Homo sapiens). To be noted: at 1 µM.
In assay [20] the target is T3, Mitogen-activated protein kinase 12 (Homo sapiens) (UniProt P53778).
T3 sequence (whole entry): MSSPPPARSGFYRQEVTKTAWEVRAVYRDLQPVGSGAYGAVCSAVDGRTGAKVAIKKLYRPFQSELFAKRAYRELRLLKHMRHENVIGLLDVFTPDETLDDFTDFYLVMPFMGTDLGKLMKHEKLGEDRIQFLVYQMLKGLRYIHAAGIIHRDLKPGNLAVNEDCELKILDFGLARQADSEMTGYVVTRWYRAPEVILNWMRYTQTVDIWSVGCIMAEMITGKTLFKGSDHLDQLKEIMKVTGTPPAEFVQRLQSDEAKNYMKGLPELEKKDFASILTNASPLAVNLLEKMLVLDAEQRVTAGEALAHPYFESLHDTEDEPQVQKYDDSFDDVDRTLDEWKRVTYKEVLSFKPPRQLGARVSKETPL
The settings on record: at 0.1 µM.

Chain of Mitogen-activated protein kinase 11 (Homo sapiens) (Q15759 whole entry): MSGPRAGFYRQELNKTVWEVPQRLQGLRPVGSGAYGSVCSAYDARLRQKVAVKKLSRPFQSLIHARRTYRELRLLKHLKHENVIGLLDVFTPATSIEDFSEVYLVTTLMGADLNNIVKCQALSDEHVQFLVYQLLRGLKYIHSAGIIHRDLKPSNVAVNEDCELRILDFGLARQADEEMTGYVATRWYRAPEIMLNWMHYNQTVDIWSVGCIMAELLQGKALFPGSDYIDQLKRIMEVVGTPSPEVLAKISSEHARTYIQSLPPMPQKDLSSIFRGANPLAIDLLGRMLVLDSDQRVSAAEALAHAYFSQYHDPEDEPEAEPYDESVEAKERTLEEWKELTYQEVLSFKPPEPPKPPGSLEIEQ
Chain of Homeodomain-interacting protein kinase 1 (Homo sapiens) (Q86Z02 whole entry, looked up): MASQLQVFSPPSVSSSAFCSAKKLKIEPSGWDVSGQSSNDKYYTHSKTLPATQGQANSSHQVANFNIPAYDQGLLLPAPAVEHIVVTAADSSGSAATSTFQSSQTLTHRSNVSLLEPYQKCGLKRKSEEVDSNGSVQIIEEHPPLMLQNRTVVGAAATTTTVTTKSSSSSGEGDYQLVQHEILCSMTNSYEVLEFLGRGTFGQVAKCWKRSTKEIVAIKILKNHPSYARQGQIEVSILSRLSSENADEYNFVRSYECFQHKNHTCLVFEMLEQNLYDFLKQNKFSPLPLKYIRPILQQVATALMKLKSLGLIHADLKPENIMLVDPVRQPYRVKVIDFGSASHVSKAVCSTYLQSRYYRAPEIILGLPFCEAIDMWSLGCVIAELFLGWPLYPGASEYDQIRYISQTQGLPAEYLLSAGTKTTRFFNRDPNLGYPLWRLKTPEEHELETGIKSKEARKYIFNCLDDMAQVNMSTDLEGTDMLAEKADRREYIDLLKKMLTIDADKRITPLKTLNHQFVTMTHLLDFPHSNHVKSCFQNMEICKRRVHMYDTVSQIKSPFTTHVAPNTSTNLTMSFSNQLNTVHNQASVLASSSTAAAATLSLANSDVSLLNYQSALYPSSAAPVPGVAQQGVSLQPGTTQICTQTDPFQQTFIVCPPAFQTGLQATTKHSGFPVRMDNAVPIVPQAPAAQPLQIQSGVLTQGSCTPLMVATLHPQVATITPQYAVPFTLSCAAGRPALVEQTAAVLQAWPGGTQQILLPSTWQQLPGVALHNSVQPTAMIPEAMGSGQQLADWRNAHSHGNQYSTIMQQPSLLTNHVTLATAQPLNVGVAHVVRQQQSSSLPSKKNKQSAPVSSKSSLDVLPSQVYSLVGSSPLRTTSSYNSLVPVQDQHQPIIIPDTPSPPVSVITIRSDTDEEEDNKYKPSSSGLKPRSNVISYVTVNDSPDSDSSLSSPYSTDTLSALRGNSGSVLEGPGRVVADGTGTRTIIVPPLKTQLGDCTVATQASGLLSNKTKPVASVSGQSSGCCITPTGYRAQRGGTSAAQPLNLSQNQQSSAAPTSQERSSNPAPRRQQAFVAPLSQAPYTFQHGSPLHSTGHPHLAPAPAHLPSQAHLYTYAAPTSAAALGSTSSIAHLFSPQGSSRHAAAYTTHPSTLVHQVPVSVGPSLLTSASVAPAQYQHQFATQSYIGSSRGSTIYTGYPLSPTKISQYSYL
Chain of Glycogen synthase kinase-3 beta (Homo sapiens) (P49841 whole entry, looked up): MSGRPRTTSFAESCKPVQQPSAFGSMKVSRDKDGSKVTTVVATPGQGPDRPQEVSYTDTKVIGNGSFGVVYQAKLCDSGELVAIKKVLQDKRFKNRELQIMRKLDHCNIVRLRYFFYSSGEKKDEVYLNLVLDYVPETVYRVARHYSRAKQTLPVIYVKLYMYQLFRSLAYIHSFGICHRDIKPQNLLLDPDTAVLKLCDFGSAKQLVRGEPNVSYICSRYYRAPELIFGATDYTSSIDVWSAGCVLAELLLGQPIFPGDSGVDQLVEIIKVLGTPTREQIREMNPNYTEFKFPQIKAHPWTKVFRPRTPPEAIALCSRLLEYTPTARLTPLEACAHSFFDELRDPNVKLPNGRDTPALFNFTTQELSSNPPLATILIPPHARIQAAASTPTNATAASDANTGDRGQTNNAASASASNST

With `NCc1ccc(-n2c(-c3nonc3N)nc3cnccc32)cc1`, the inhibition (usually the change of the read-out against control, counted positive when it falls) in [1] came to 60.1%; in [2] it was 1.51%; in assay [3], 9.18%; in [4] it was 0.98%; in assay [5], 5.32%; in [6] it was 7.98%. In addition, the inhibition in assay [7] is 6.05%; in assay [8] it was 6.45%; in assay [9], 8.32%; in [10], 4.41%; in [11], 5.64%; in assay [12] it was -0.85%. Besides, the inhibition is -1.47% in assay [13]; 4.72% in assay [14]; 10% in assay [15]; 5.07% in [16]; 11% in assay [17]; 2.2% in assay [18]. Further, the figures for the inhibition in assay [19] and in [20] were 7.37% and 3.52%, respectively.

In the case of `CNC(=O)c1cncc(/C=C/c2c(C)cccc2C)c1`, the inhibition in assay [1] was -0.33%; in assay [2], -0.47%; in assay [3], 2.67%; in assay [4] it was 1.19%; in [5], 6.66%; in assay [6] it was 2.54%. Also, the inhibition is 1.94% in assay [7]; -3.06% in assay [8]; 0.43% in [9]; 0.86% in assay [10]; 3.65% in [11]; -0.82% in assay [12]. Besides, the inhibition is 2.87% in assay [13]; 1.86% in [14]; 7.55% in assay [15]; 0.94% in [16]; 2.24% in [17]; -0.85% in assay [18]. The inhibition is -0.13% in assay [19] and -0.99% in [20].

Turning to `CCC(=O)Nc1ccc(C)c(-c2ccc(C(=O)NCC3CC3)cc2)c1`, the inhibition in assay [1] is 2.31%; in assay [2], -3.16%; in assay [3], -2.43%; in assay [4] it was 0.11%; in assay [5] it was 0.55%; in assay [6] it was 2.92%. Besides, the inhibition in [7] is 4.2%; in [8], 4.32%; in assay [9], 4.25%; in [10], 2.94%; in assay [11] it was 1.57%; in [12] it was -1.41%. In addition, the inhibition is -1.57% in assay [13]; 20.1% in [14]; 62.9% in assay [15]; 6.54% in assay [16]; 36.8% in assay [17]; 3.68% in assay [18]. In addition, the inhibition in [19] turned out to be 3.22%; in [20], 2.95%.

Consider `O=C1Nc2ccccc2/C1=C/Nc1ccc(-n2cncn2)cc1`, for which the inhibition was 25.4% in assay [1]; 2.9% in [2]; 5.5% in assay [3]; 0.86% in assay [4]; 3.17% in [5]; 5.47% in assay [6]. Moreover, the inhibition in assay [7] is 12.1%; in assay [8] it was 6.04%; in [9] it was 6.4%; in assay [10] it was 93.3%; in assay [11], 6.36%; in [12], -3.04%. The inhibition in assay [13] is -0.36%; in [14] it was 2.12%; in [15], 6.86%; in assay [16], 5.3%; in assay [17] it was 8.05%; in assay [18] it was 2.33%. Also, the inhibition in assay [19] was found to be 5.56%; in assay [20] it was 2.03%.

For `O=C(Nc1ccc(Oc2ccc3[nH]c(NC(=O)c4ccccc4)nc3c2)cc1)Nc1cc(C(F)(F)F)ccc1F`, the inhibition was 7.73% in [1]; -0.21% in assay [2]; 0.17% in assay [3]; 9.12% in assay [4]; 47.7% in [5]; 3.43% in [6]. Further, the inhibition in assay [7] amounted to 6.62%; in assay [8] it was 2.12%; in [9] it was 2.7%; in [10] it was 4.31%; in assay [11], 3.58%; in assay [12], 4.8%. Besides, the inhibition in assay [13] came to 50.7%; in assay [14], 11.1%; in assay [15], 40%; in assay [16], 5.44%; in [17], 32.5%; in assay [18], 1.65%. The inhibition in assay [19] was 3.87%; in assay [20], -0.11%.

For the compound `c1ccc(-c2n[nH]cc2-c2ccnc(-c3ccc(OCCN4CCOCC4)cc3)c2)nc1`, the inhibition is 5.85% in [1]; 0.91% in assay [2]; 2.07% in [3]; 3.43% in assay [4]; 5.51% in assay [5]; 0.62% in assay [6]. Moreover, the inhibition was 5.45% in assay [7]; -2.8% in assay [8]; -3.16% in assay [9]; -0.63% in [10]; -2.62% in assay [11]; 2.38% in assay [12]. Moreover, the inhibition in [13] was 0.78%; in [14], 3.12%; in assay [15] it was 28.9%; in assay [16], -0.65%; in [17], 5.15%; in [18], 5.65%. The inhibition in assay [19] is -0.43%; in assay [20], 3.09%.

On to `C/C(Nc1ccc(S(N)(=O)=O)cc1)=C1/C(=O)Nc2ccccc21`, for which the inhibition in assay [1] is 9.04%; in [2], -1.51%; in assay [3], -1.35%; in assay [4] it was 0.16%; in assay [5], 2.56%; in assay [6], -3.47%. In addition, the inhibition in assay [7] is 3.67%; in assay [8], 3.1%; in assay [9], -2.06%; in assay [10], 2.55%; in [11], 0.88%; in [12], -1.51%. In addition, the inhibition in [13] is -1.15%; in [14], 2.61%; in assay [15] it was 3.43%; in assay [16], 1.67%; in [17] it was 7.87%; in assay [18] it was -0.85%. For the same compound, the inhibition was -1.14% in assay [19] and -1.08% in [20].

Source of the values: ChEMBL document CHEMBL1961873, “Compounds: GSK PKIS; Assays: Nanosyn kinase panel” (2012).
